# Only a selection was taken, and the strongest signals are over-represented in it overall.
# How the values were obtained:
# Assay in all cases: glycan array binding signal (z-score within array); higher = stronger binding
# Details in all cases: glycan notation: IUPAC condensed, linker removed
# [1] = molecular target: Fuc(a1-2)Gal(b1-3)GlcNAc(b1-3)[Fuc(a1-2)Gal(b1-3)GlcNAc(b1-6)]GalNAc
# Method in brief: (§1)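 Glycan array data came from 3228 arrays in the Consortium for Functional Glycomics database, and only arrays with an available protein sequence were kept. Glycan names were put into IUPAC-condensed notation, and columns mapping to the same glycan were averaged. The binding signal is a within-array Z-score, averaged across arrays of one protein sequence run at different concentrations or buffers and across linkers. A negative Z-score can be read as non-binding.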
# [2] = molecular target: Fuc(a1-2)Gal(b1-4)GlcNAc(b1-3)Gal(b1-4)GlcNAc
# Method in brief: as §1
# [3] = molecular target: Fuc(a1-2)[Gal(a1-3)]Gal(b1-4)Glc
# Method in brief: as §1
# [4] = molecular target: Fuc(a1-2)[Gal(a1-3)]Gal(b1-4)[Fuc(a1-3)]GlcNAc
# Method in brief: as §1
# [5] = molecular target: Fuc(a1-2)[GalNAc(a1-3)]Gal(b1-3)GlcNAc(b1-6)GalNAc
# Method in brief: as §1
# [6] = molecular target: Fuc(a1-2)[GalNAc(a1-3)]Gal(b1-4)Glc
# Method in brief: as §1
# [7] = molecular target: Gal(a1-3)Gal(b1-4)[Fuc(a1-3)]GlcNAc
# Method in brief: as §1
# [8] = molecular target: Gal(a1-4)GlcNAc
# Method in brief: as §1
# [9] = molecular target: Gal(a1-6)Glc
# Method in brief: as §1
# [10] = molecular target: Gal(b1-3)GlcNAc(a1-6)Gal(b1-4)GlcNAc
# Method in brief: as §1
# [11] = molecular target: Gal(b1-3)GlcNAc(b1-3)Gal(b1-3)GlcNAc
# Method in brief: as §1
# [12] = molecular target: Gal(b1-3)GlcNAc(b1-3)Gal(b1-4)GlcNAc(b1-3)Gal(b1-4)GlcNAc(b1-2)[Gal(b1-3)GlcNAc(b1-3)Gal(b1-4)GlcNAc(b1-3)Gal(b1-4)GlcNAc(b1-6)]Man(a1-6)[Gal(b1-3)GlcNAc(b1-3)Gal(b1-4)GlcNAc(b1-3)Gal(b1-4)GlcNAc(b1-2)Man(a1-3)]Man(b1-4)GlcNAc(b1-4)[Fuc(a1-6)]GlcNAc
# Method in brief: as §1
# [13] = molecular target: Gal(b1-3)GlcNAc6S
# Method in brief: as §1
# [14] = molecular target: Gal(b1-4)GlcNAc(b1-2)[Gal(b1-4)GlcNAc(b1-6)]Man(a1-6)[Gal(b1-4)GlcNAc(b1-2)Man(a1-3)]Man(b1-4)GlcNAc(b1-4)GlcNAc
# Method in brief: as §1
# [15] = molecular target: Gal(b1-4)GlcNAc(b1-3)Gal(b1-4)GlcNAc(b1-3)Gal(b1-4)GlcNAc(b1-2)Man(a1-3)[Gal(b1-4)GlcNAc(b1-3)Gal(b1-4)GlcNAc(b1-3)Gal(b1-4)GlcNAc(b1-2)Man(a1-6)]Man(b1-4)GlcNAc(b1-4)[Fuc(a1-6)]GlcNAc
# Method in brief: as §1
# [16] = molecular target: Gal(b1-4)GlcNAc(b1-3)Gal(b1-4)GlcNAc(b1-3)Gal(b1-4)GlcNAc(b1-2)[Gal(b1-4)GlcNAc(b1-3)Gal(b1-4)GlcNAc(b1-3)Gal(b1-4)GlcNAc(b1-6)]Man(a1-6)[Gal(b1-4)GlcNAc(b1-3)Gal(b1-4)GlcNAc(b1-3)Gal(b1-4)GlcNAc(b1-2)Man(a1-3)]Man(b1-4)GlcNAc(b1-4)[Fuc(a1-6)]GlcNAc
# Method in brief: as §1
# [17] = molecular target: Gal(b1-4)GlcNAc(b1-3)Gal(b1-4)GlcNAc(b1-3)Gal(b1-4)GlcNAc(b1-3)Gal(b1-4)GlcNAc(b1-2)Man(a1-3)[Gal(b1-4)GlcNAc(b1-3)Gal(b1-4)GlcNAc(b1-3)Gal(b1-4)GlcNAc(b1-3)Gal(b1-4)GlcNAc(b1-2)Man(a1-6)]Man(b1-4)GlcNAc(b1-4)GlcNAc
# Method in brief: as §1
# [18] = molecular target: Gal(b1-4)GlcNAc(b1-3)Gal(b1-4)GlcNAc(b1-3)Gal(b1-4)GlcNAc(b1-3)Gal(b1-4)GlcNAc(b1-2)Man(a1-3)[Gal(b1-4)GlcNAc(b1-3)Gal(b1-4)GlcNAc(b1-3)Gal(b1-4)GlcNAc(b1-3)Gal(b1-4)GlcNAc(b1-2)Man(a1-6)]Man(b1-4)GlcNAc(b1-4)[Fuc(a1-6)]GlcNAc
# Method in brief: as §1
# [19] = molecular target: Gal(b1-4)GlcNAc(b1-3)Gal(b1-4)GlcNAc(b1-3)Gal(b1-4)GlcNAc(b1-3)Gal(b1-4)GlcNAc(b1-2)[Gal(b1-4)GlcNAc(b1-3)Gal(b1-4)GlcNAc(b1-3)Gal(b1-4)GlcNAc(b1-3)Gal(b1-4)GlcNAc(b1-6)]Man(a1-6)[Gal(b1-4)GlcNAc(b1-3)Gal(b1-4)GlcNAc(b1-3)Gal(b1-4)GlcNAc(b1-3)Gal(b1-4)GlcNAc(b1-2)Man(a1-3)]Man(b1-4)GlcNAc(b1-4)[Fuc(a1-6)]GlcNAc
# Method in brief: as §1
# [20] = molecular target: Gal(b1-4)GlcNAc(b1-3)Gal(b1-4)GlcNAc(b1-3)Gal(b1-4)GlcNAc(b1-3)Gal(b1-4)GlcNAc(b1-3)Gal(b1-4)GlcNAc(b1-2)Man(a1-3)[Gal(b1-4)GlcNAc(b1-3)Gal(b1-4)GlcNAc(b1-3)Gal(b1-4)GlcNAc(b1-3)Gal(b1-4)GlcNAc(b1-3)Gal(b1-4)GlcNAc(b1-2)Man(a1-6)]Man(b1-4)GlcNAc(b1-4)GlcNAc
# Method in brief: as §1
# [21] = molecular target: Gal(b1-4)GlcNAc(b1-3)Gal(b1-4)GlcNAc(b1-3)Gal(b1-4)GlcNAc(b1-3)Gal(b1-4)GlcNAc(b1-3)Gal(b1-4)GlcNAc(b1-2)Man(a1-3)[Gal(b1-4)GlcNAc(b1-3)Gal(b1-4)GlcNAc(b1-3)Gal(b1-4)GlcNAc(b1-3)Gal(b1-4)GlcNAc(b1-3)Gal(b1-4)GlcNAc(b1-2)Man(a1-6)]Man(b1-4)GlcNAc(b1-4)[Fuc(a1-6)]GlcNAc
# Method in brief: as §1
# [22] = molecular target: Gal(b1-4)GlcNAc(b1-3)Gal(b1-4)GlcNAc(b1-3)Gal(b1-4)GlcNAc(b1-3)Gal(b1-4)GlcNAc(b1-3)Gal(b1-4)GlcNAc(b1-2)[Gal(b1-4)GlcNAc(b1-3)Gal(b1-4)GlcNAc(b1-3)Gal(b1-4)GlcNAc(b1-3)Gal(b1-4)GlcNAc(b1-3)Gal(b1-4)GlcNAc(b1-6)]Man(a1-6)[Gal(b1-4)GlcNAc(b1-3)Gal(b1-4)GlcNAc(b1-3)Gal(b1-4)GlcNAc(b1-3)Gal(b1-4)GlcNAc(b1-3)Gal(b1-4)GlcNAc(b1-2)Man(a1-3)]Man(b1-4)GlcNAc(b1-4)[Fuc(a1-6)]GlcNAc
# Method in brief: as §1
# [23] = molecular target: Gal(b1-4)GlcNAc(b1-3)Gal(b1-4)GlcNAc(b1-3)Gal(b1-4)GlcNAc(b1-3)Gal(b1-4)GlcNAc(b1-3)Gal(b1-4)GlcNAc(b1-3)Gal(b1-4)GlcNAc(b1-2)Man(a1-3)[Gal(b1-4)GlcNAc(b1-3)Gal(b1-4)GlcNAc(b1-3)Gal(b1-4)GlcNAc(b1-3)Gal(b1-4)GlcNAc(b1-3)Gal(b1-4)GlcNAc(b1-3)Gal(b1-4)GlcNAc(b1-2)Man(a1-6)]Man(b1-4)GlcNAc(b1-4)GlcNAc
# Method in brief: as §1
binder,measurement,setting,value
"Gal 3C (Homo sapiens), P17931 (protein) YGAPAGPLIVPYNLPLPGGVVPRMLITILGTVKPNANRIALDFQRGNDVAFHFNPRFNENNRRVIVCNTKLDNNWGREERQSVFPFESGKPFKIQVLVEPDHFKVAVNDAHLLQYNHRVKKLNEISKLGISGDIDLTSASYTMI",glycan array binding signal (z-score),[1],-0.212
same,glycan array binding signal (z-score),[2],1.07
same,glycan array binding signal (z-score),[3],-0.106
same,glycan array binding signal (z-score),[4],-0.196
same,glycan array binding signal (z-score),[5],-0.229
same,glycan array binding signal (z-score),[6],-0.117
same,glycan array binding signal (z-score),[7],-0.259
same,glycan array binding signal (z-score),[8],-0.295
same,glycan array binding signal (z-score),[9],-0.222
same,glycan array binding signal (z-score),[10],-0.269
same,glycan array binding signal (z-score),[11],-0.068
same,glycan array binding signal (z-score),[12],1.95
same,glycan array binding signal (z-score),[13],-0.277
same,glycan array binding signal (z-score),[14],-0.222
same,glycan array binding signal (z-score),[15],4.24
same,glycan array binding signal (z-score),[16],4.41
same,glycan array binding signal (z-score),[17],5.03
same,glycan array binding signal (z-score),[18],4.24
same,glycan array binding signal (z-score),[19],4.44
same,glycan array binding signal (z-score),[20],4.06
same,glycan array binding signal (z-score),[21],6.46
same,glycan array binding signal (z-score),[22],6.39
same,glycan array binding signal (z-score),[23],4.39
